This is a sample that favours compounds with a hit; in the whole collection about 27% have one here.
CYP2C19 activ: increases human CYP2C19 enzyme activity; AID 1025; activation factor at 5 µM; recombinant CYP2C19, luciferin-H EGE luminescence; stronger effect = higher value; 0 = fully inhibited enzyme, 1 = untreated enzyme; P33261; 96,000 tested, under 10 active;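 active = activation factor of at least 2 at 5 µM in the primary screen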;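 note: 0 = wells with 2.5 mM tranylcypromine and 1 = vehicle-only wells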
Cav3 T inh: inhibitors of human Cav3.2 T-type calcium channel | O95180 | Cav3.2-expressing cells, Fluo-4 calcium fluorescence FDSS; stronger effect = lower value | B-score at 10 µM | actives 4% (n = 100,000) | AID 449739;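 active = single-dose well whose peak fluorescence ratio is a statistical outlier from its plate by either plate-standardised score or position-corrected B-score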
CYP2C9 inh: human CYP2C9 inhibition. P11712. CYP2C9 Supersomes, luciferin-H conversion, luminescence. inhibition, % at 5 µM. actives 20% (n = 96,000). AID 777;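 active = blocking of liver enzyme CYP2C9 beyond about 50% at 5 µM, limit read from the data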
CYP2C19 inhib: inhibitors of human CYP2C19; P33261; CYP2C19 Supersomes, luciferin-H EGE luminescence, 30 min; inhibition, % at 5 µM; actives 21% (n = 96,000); AID 778;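 active = CYP2C19 inhibition above a set limit at 5 µM in the primary screen, cut at about 50% in these data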;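 note: plate controls were negative control wells for no effect and 2.5 mM tranylcypromine positive control for full effect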
CYP2C9 activ: activators of human CYP2C9; activation factor at 5 µM; P11712; actives 1.4% (n = 96,000); AID 1024; recombinant CYP2C9, luciferin-H conversion, luminescence; stronger effect = higher value; factor 1 = untreated enzyme, 0 = blocked;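 active = activation factor of 2 or more for CYP2C9 at a 5 µM dose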;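 note: 0 = sulfaphenazole-blocked wells and 1 = vehicle-only wells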
Numbers without * were called inactive; . = not tested or not shown.

SMILES	CYP2C19 activ	Cav3 T inh	CYP2C9 inh	CYP2C19 inhib	CYP2C9 activ
CCOc1ccc(NS(=O)(=O)c2ccc(NS(C)(=O)=O)cc2)cc1	0.8	-0.583	64.5*	23.8	0.4
CSCC[C@@H](C(=O)NCc1cccs1)N1Cc2ccccc2C1=O	0.4	1.38	38.2	59.4*	0.6
CCN(CC)S(=O)(=O)c1cccc(C(=O)Nc2cccc(C)c2)c1	0.6	-4.79	32.4	44.4	0.7
CC(C)NCCOCCSc1ccc(Cl)cc1	0.7	0.828	0.6	25.1	1
COCCn1c(C)cc(C(=O)CSc2nncn2-c2ccccc2)c1C	0.4	0.158	0.8	56.8*	1
COc1ccc(S(=O)(=O)NCCC(=O)NCc2ccccc2)cc1	0.9	0.36	-69.6	9.2	1.7
COc1ccc(CNC(=O)CN(C(=O)CCC(=O)Nc2ccccn2)c2ccccc2OC)cc1	0.6	-4.2	63.6*	43.9	0.4
CS(=O)(=O)N(CC(=O)N1CCN(c2ccccc2F)CC1)c1cccc(C(F)(F)F)c1	0.9	-2.51	-73.9	6.9	1.7
O=S(=O)(c1ccc2nc(COc3ccc(Cl)cc3Cl)[nH]c2c1)N1CCOCC1	0.5	-2.49	57.8*	50.7*	0.4
CCOC(=O)c1sc(NC(C)=O)c(C(=O)OCC)c1C	0.7	-0.0158	23.8	26.9	0.8
COc1ccc(C(C)(C)C)cc1S(=O)(=O)N1CCN(C)CC1	0.8	0.324	-96.6	22.7	2*
O=C(Nc1cccc(F)c1)C1CCN(C(=O)c2ccc(Br)cc2)CC1	0.1	-4.34*	92.9*	90.1*	0.1
C=CCc1ccccc1OCC(O)CN1CCN(c2ccc(OC)cc2)CC1 (stereo not given)	0.5	-3.61	8.4	50.5*	0.9
Cc1ccnc(NC(=O)c2cccc(NC(=O)COc3ccccc3)c2)c1	0.8	-0.775	30.3	21.9	0.7
CC1(C)NC(=O)N(CCCCOc2ccc3ccccc3c2Cl)C1=O	0	-1.35	-23.5	95.3*	1.2
Cc1cc(SCC(=O)c2cc3ccccc3o2)nc2ccccc12	0.7	0.145	0.4	28.2	1
Cc1c(NC(=O)C(C)Sc2ccc3ccccc3n2)c(=O)n(-c2ccccc2)n1C (stereo not given)	0.8	-0.13	9.0	22.8	0.9
COC(=O)C1=C(CSc2nc3c(cc2C#N)CN(C)CC3)OC(N)=C(C#N)C1c1ccc(F)cc1 (stereo not given)	.	0.0139	.	.	.
NS(=O)(=O)c1ccc(CNC(=O)c2ccc(Br)o2)cc1	1.1	-0.303	-9.0	-13.3	1.1
Cc1ccc(CNC2=NCCCCC2)n1C	1	0.196	2.2	-0.4	1
CCOC(=O)Nc1sc(C(=O)N(CC)CC)c(C)c1C(=O)OCC	0.5	0.741	68.6*	49.8	0.3
C=CCn1c(SCC(=O)Nc2cc(C)nn2-c2ccccc2)nnc1C1CCCCC1	0.3	1.26	42.3	66.2*	0.6
CCc1nc(SCC(=O)Nc2ccc3c(c2)OCCO3)c2oc3ccccc3c2n1	0.8	.	51.7*	24.5	0.5
O=C(Cn1ncc2c(=O)oc3ccccc3c21)NCCC1=CCCCC1	0.4	1.26	24.5	59.3*	0.8
O=C(Nc1ccccc1-c1nnn(CC(=O)N2CCCc3ccccc32)n1)c1ccco1	0.5	-0.418	89.8*	54.4*	0.1
SMILES	CYP2C19 activ	Cav3 T inh	CYP2C9 inh	CYP2C19 inhib	CYP2C9 activ
COc1ccc(OCc2nc(C#N)c(N3CCN(c4ccc(OC)cc4)CC3)o2)cc1	.	-4.48*	.	.	.
CCOC(=O)Cn1c(CN2CCOCC2)nc2c1c(=O)n(C)c(=O)n2C	1.2	0.0588	-16.9	-16.2	1.2
Cc1ccc(-c2noc(CCC(=O)NC3CCCc4ccccc43)n2)cc1 (stereo not given)	1	-3.62	62.1*	3.9	0.4
COc1nc(OC)nc(N2CCC(NC(=O)C(Cc3ccc(C(C)C)cc3)NC(C)=O)CC2)n1 (stereo not given)	0.6	1.18	57.1*	36.2	0.4
CCc1nc2ccccc2c(C(=O)O)c1C	0.5	-0.0474	38.9	48.2	0.6
CCCCc1nc(SCC(=O)Nc2ccc(S(N)(=O)=O)cc2)n[nH]1	0.8	.	39.2	19.5	0.6
COc1ccc(OC)c(NC(=O)C23CC4CC(C2)CC(n2cnc(Br)n2)(C4)C3)c1	0.3	0.666	-158.7	72.4*	2.6*
Cc1nn(C(=O)CN2C(=O)c3ccccc3C2=O)c(C)c1Br	1	-1.69	-0.8	-1.5	1
Cc1ccc2c(c1)nnn2C1CCN(CC(=O)NCCc2nc3ccccc3[nH]2)CC1	0.8	0.718	23.9	21.7	0.8
CCC1(C)Cc2ccccc2-c2nc(NCCO)n(-c3ccc(C)cc3)c(=O)c21 (stereo not given)	0.3	-3.31	43.7	67.0*	0.6
CCC(C)c1ccccc1NC(=S)Nc1cccnc1 (stereo not given)	0.6	0.588	24.9	41.7	0.8
Cc1cnc(C(=O)OCC(=O)Nc2oc(-c3ccccc3)c(-c3ccccc3)c2C#N)cn1	0.9	-2.27	62.2*	10.4	0.4
Cc1cc(-c2ccccc2)nc(N2CCC(C(=O)NCc3ccccc3Cl)CC2)n1	.	0.524	.	.	.
O=C(CC1Oc2ccccc2NC1=O)NC1CCCC1 (stereo not given)	0.7	0.644	-137.7	34.1	2.4*
COC(C[C@H]1O[C@H]1[C@H](O)COCc1ccccc1)OC	.	1.01	.	.	.
N#CC1=C(N)OC2=C(C(=O)CCC2)C1c1ccccc1 (stereo not given)	0.8	-0.924	12.9	19.2	0.9
O=C(CCc1ccccc1)c1ccc2c(c1)OCCCO2	1	-0.893	16.5	-1.5	0.8
O=C(NCc1cccnc1)c1cnc2n(c1=O)CCS2	.	-0.26	.	.	.
CC(=O)Nc1c(C(=O)NCc2ccccc2)nnn1Cc1ccccc1	0.6	-0.599	2.6	37.5	1
CN(C)c1ccc(/C=N/Nc2ccc(-n3ccnc3)nn2)cc1	0.4	-0.0617	69.6*	62.0*	0.3
O=S(=O)(Nc1ccc2oc(-c3ccccc3)nc2c1)c1ccccc1	0.1	-2.59	93.5*	92.6*	0.1
CC(NS(=O)(=O)c1ccccc1)C1COc2ccccc2O1 (stereo not given)	0.5	-0.632	10.9	53.7*	0.9
COc1cc(SC)ccc1C(=O)OC1CCOC1=O (stereo not given)	0.6	0.364	-1.9	35.2	1
COc1ccc(N2CSC3=C(C#N)C(c4cc(OC)ccc4OC)CC(=O)N3C2)c(OC)c1 (stereo not given)	1	0.664	52.9*	1.4	0.5
CCOC(=O)CNC(=O)CSc1nnc(Cn2c(=O)sc3ccccc32)n1-c1ccccc1C	0.9	0.244	28.5	5.0	0.7
SMILES	CYP2C19 activ	Cav3 T inh	CYP2C9 inh	CYP2C19 inhib	CYP2C9 activ
Cc1cc2cc(CN(CC3CCCO3)C(=O)c3cnccn3)c(=O)[nH]c2cc1C (stereo not given)	0.9	0.0579	17.9	11.2	0.8
O=C(/C=C/c1ccccc1)NC(NC(=S)Nc1cc(Cl)ccc1Cl)C(Cl)(Cl)Cl (stereo not given)	0.7	-1.69	86.9*	28.1	0.1
CCCCc1nn(-c2cc(Cl)ccc2OC)c2c1C(=O)CCC2	0	-2.37	91.5*	96.6*	0.1
CC(CCc1ccco1)NC(=O)c1cc2c(-c3ccccc3F)nn(C)c2s1 (stereo not given)	0.2	-2.66	93.0*	78.4*	0.1
C=C1CC2C(=O)N(Cc3ccccc3)C(C(=O)OCC)(C(=O)OCC)C1N2C(=O)OC(C)(C)C (stereo not given)	.	-1.35	.	.	.
COc1ccc(-n2nc(C(=O)Nc3ccc(OC)c(OC)c3)c3c4ccccc4n(C)c3c2=O)cc1	0.9	-0.785	20.8	9.3	0.8
COc1ccc(/C(N)=N/OC(=O)CSc2ccc(C)cc2)cc1	0.7	0.367	-16.1	25.3	1.2
COc1cccc(/C=N\n2c(C)nnc2C)c1OC	1.2	0.0634	-7.9	-18.4	1.1

Screening data from PubChem.
